Shown are actives, neighbours in structure and some others; about 4.1% of the full set was active somewhere.
hgDAF-12 ag: activates the H. glycines DAF-12 receptor ligand-binding domain; HEK293 GAL4-hgDAF12 UAS-luciferase reporter, agonist luminescence; normalized to butyrate control; activation, % at 6.8 µM; AID 687014; hit rate 1.8% among 370,000;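 active = activation above a cutoff set at the mean of all screened compounds plus 3 SD, cut at about 10% in these data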;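 note: 0% = DMSO wells and 100% = sodium butyrate wells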
ssDAF12 agonist: S. stercoralis DAF-12 activation, primary screen | HEK293 ssDAF-12/GRIP1 lit1-tk-luc reporter, luminescence; % of 3 µM dafachronic acid response | activation, % at 6.8 µM | hit rate 1% among 370,000;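 active = activation above the mean over all tested compounds plus 3 SD, cut at about 0.9% in these data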;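 note: 0% = DMSO-only wells and 100% = 3 µM delta7-dafachronic acid wells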
DAX1 inh-1: inhibitors of DAX1 repression of SF-1 activated StAR promoter. hit rate 1.1% among 370,000. inhibition, % at 6.8 µM. HEK293T StAR-luciferase reporter, SF-1/DAX-1 repression relief;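 active = inhibition above the mean over all tested compounds plus 3 SD, cut at about 3.6% in these data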;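 note: 0% = DAX-1 cells with DMSO and 100% = cells lacking DAX-1 with DMSO; higher inhibition means more luminescence from relief of DAX-1 repression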
hcDAF12 agonist: activates DAF-12 receptor from parasite H. contortus. hit rate 1.4% among 370,000. AID 652067. activation, % at 6.8 µM. HEK293 hcDAF-12 lit1-tk-luc reporter, luminescence; 0% DMSO, 100% Δ7-dafachronic acid;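 active = activation above the mean of all tested compounds plus 3 SD, cut at about 5.5% in these data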;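 note: 100% = response to 3 µM Δ7-dafachronic acid high control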
DAX1 inh-2: NR0B1 (DAX1) inhibition. HEK293 Gal4-DAX1 luciferase reporter, luminescence. inhibition, % at 6.75 µM. hit rate 0.99% among 340,000. P51843;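 active = inhibition above the mean over all tested compounds plus 3 SD, cut at about 4.2% in these data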;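 note: 0% = DAX1-transfected cells with DMSO and 100% = empty-vector control cells with DMSO; inhibition shows as a rise in luminescence from relieved DAX1 repression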
DAX1 inh confirm: NR0B1 (human) inhibition, confirmation; inhibition, % at 6.8 µM; hit rate 87% among 2,400; HEK293T StAR-promoter luciferase reporter, SF-1/DAX-1 repression; shares compounds with DAX1 inh-1;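 active = inhibition above the average of every tested compound plus 3 SD, cut at about 3.8% in these data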;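 note: 0% = DAX-1 cells with DMSO and 100% = no DAX-1 control cells with DMSO; active compounds raise luminescence by relieving repression of the StAR reporter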
SF1 AF2mut Luc: nonselective inhibitor or artifact in SF-1 mutant DAX1 counter-screen; hit rate 78% among 2,400; HEK293 StAR-luciferase, SF-1 AF2 mutant, luminescence; inhibition, % at 6.8 µM; shares compounds with DAX1 inh-1; AID 652136;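 active = inhibition above the mean of all tested compounds plus 3 SD, cut at about 3% in these data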;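 note: 0% = DAX-1 transfected cells with DMSO and 100% = cells without DAX-1 with DMSO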
LXR ag: LXR-beta agonism as hcDAF-12 counter-screen | shares compounds with hcDAF12 agonist | HEK293 Gal4-LXR tk-luc reporter, luminescence, 24 h; normalized: DMSO 0%, positive control 100% | activation, % at 6.8 µM | 3,400 tested, under 10 active | AID 743027;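 active = mean percent activation of the reporter above a cutoff set as the average over tested compounds plus their standard deviation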
Target sequence (P55055 whole entry, looked up, the tested form may be a part): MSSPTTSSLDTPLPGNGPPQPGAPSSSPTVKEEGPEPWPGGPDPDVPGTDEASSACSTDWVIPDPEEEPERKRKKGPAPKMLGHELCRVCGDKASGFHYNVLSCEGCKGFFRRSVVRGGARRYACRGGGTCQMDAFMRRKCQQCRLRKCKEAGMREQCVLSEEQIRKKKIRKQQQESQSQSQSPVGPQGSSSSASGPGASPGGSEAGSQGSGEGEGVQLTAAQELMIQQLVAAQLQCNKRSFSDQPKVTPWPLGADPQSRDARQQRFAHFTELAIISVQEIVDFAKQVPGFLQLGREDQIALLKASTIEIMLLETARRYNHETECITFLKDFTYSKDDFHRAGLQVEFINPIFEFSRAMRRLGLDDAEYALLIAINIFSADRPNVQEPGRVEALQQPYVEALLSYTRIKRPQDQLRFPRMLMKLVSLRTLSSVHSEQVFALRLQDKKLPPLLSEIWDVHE
hcDAF12 ag: hcDAF-12 agonism, confirmation assay | HEK293 hcDAF-12 lit1-tk-luc reporter, luminescence; % of Δ7-dafachronic acid response | shares compounds with hcDAF12 agonist | hit rate 61% among 3,400 | activation, % at 6.8 µM | AID 743032;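 active = mean activation across triplicate tests above the threshold derived from the earlier primary screen, cut at about 5.5% in these data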;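 note: 0% = DMSO only wells and 100% = 3 µM Δ7-dafachronic acid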
Active calls of the source: *; . = no result shown.

SMILES	hgDAF-12 ag	ssDAF12 agonist	DAX1 inh-1	hcDAF12 agonist	DAX1 inh-2	DAX1 inh confirm	SF1 AF2mut Luc	LXR ag	hcDAF12 ag
Cn1c(SCC(=O)NCCN2CCCCC2)nc2cccnc21	1.1	-1.4	0.0	-0.2	.	.	.	.	.
COC(=O)[C@H](Cc1ccccc1)NP(=O)(OC)[C@@H](C)NC(=O)OCc1ccccc1 (some centres not stated)	-2.0	-0.7	0.2	-4.7	.	.	.	.	.
N#Cc1ccc(/C=C(\C(=O)C(=O)O)c2ccc3ccccc3n2)cc1	14.8*	1.2*	6.8*	10.1*	6.0*	8.2*	4.4*	1.4	8.9*
N#Cc1ccsc1NC(=O)CSc1nncs1	16.5*	0.5	8.4*	9.4*	1.4	11.3*	5.2*	1.3	11.2*
COC(=O)C1CN(Cc2cn(CCC3OCCO3)nn2)CCS(=O)(=O)N1Cc1ccc(F)cc1 (configuration not stated)	-2.4	-1.2	-0.9	0.1	.	.	.	.	.
O=C(Nc1ccccc1)Nc1ccc(C(=O)N2CCCC2)cc1	17.2*	0.4	4.9*	8.8*	-0.9	13.5*	7.5*	1.4	6.9*
Cc1cccc(N2C(=O)C3C4C=CC(CC4)C3C2=O)c1 (configuration not stated)	1.5	-0.7	-0.2	-2.7	0.0	.	.	.	.
O=C(/C=C/c1c(F)cccc1Cl)Nc1ccc(S(=O)(=O)Nc2ncccn2)cc1	1.8	-0.2	1.5	2.1	0.3	.	.	.	.
CN(C(=O)c1ccco1)c1nc2c(s1)CCCC2	12.1*	1.6*	5.1*	8.6*	0.6	15.8*	6.4*	1.0	8.3*
NC(=O)c1ccsc1NC(=O)c1ccc2c(c1)CCCC2	18.8*	2.5*	6.8*	14.2*	-0.3	11.5*	7.8*	2.3	20.6*
O=C(O)c1ccc(N/N=C/c2ccc(-c3ccccc3)cc2)cc1	12.6*	1.3*	7.7*	7.6*	5.5*	19.3*	8.5*	1.2	6.2*
O=C(Nc1ccc2c(c1)OCCO2)c1ccccc1Cl	11.7*	0.0	9.0*	7.2*	1.9	16.0*	9.4*	1.5	8.1*
C[C@@H]1/C=C/CC(=O)N[C@H](c2cccc(Br)c2)[C@H](C)/C=C/CC(=O)N[C@@H]1c1cccc(Br)c1	-2.0	-1.4	-1.1	-3.5	.	.	.	.	.
COc1ccccc1NC(CC(=O)c1ccccc1)C(=O)OCC(=O)c1ccc(F)cc1 (configuration not stated)	18.2*	2.7*	6.2*	17.6*	0.8	15.0*	6.6*	2.6	19.0*
COc1ccc(C(=O)Nc2nnc(-c3ccco3)s2)cc1	9.1	1.1*	6.9*	7.7*	-2.1	9.0*	0.9	1.2	7.2*
Cc1nn(-c2ccc(Cl)c(Cl)c2)c(=O)c2ccccc12	5.3	-0.1	0.5	3.6	0.3	.	.	.	.
CN[C@H]1C[C@H]2c3[nH]c4cccc(-c5ccccc5)c4c3CCN2C[C@H]1[C@H](C)O	1.5	-0.2	-0.8	-2.5	.	.	.	.	.
O=C(/C=C/Nc1ccccc1C(F)(F)F)c1ccco1	19.1*	1.1*	4.9*	10.5*	1.5	13.3*	8.3*	1.5	9.1*
CSC(=S)N/N=C/c1ccc(N(C)C)cc1	1.4	-1.1	1.2	1.9	-1.5	.	.	.	.
CCn1nccc1C(=O)Nc1ccc(Cl)cn1	1.8	-0.6	0.4	0.6	0.1	.	.	.	.
Cc1ccc(N=Nc2cc(C)ccc2N)cc1	17.2*	2.8*	4.7*	19.6*	-0.4	17.7*	8.1*	2.0	22.2*
Cc1ccc2nc3c(c(N)c2c1)CCN3c1ccccc1	0.2	-1.6	-0.6	-0.3	-1.9	.	.	.	.
